Measured values: paper PMC4336329 (PLoS ONE, 2015)
In all, about 310,000 compounds went through this assay and about 2,200 (0.71%) showed an effect of 50% or more. The effect is printed as a negative number. Only a selection was taken, and strong results are over-represented in it overall.

molecular target: human ether-à-go-go-related gene (hERG) potassium channel (human, UniProt Q12809); test: primary screen, population patch clamp on CHO cells stably expressing hERG; higher = less effect of the substance
Sequence (Q12809 whole entry, looked up): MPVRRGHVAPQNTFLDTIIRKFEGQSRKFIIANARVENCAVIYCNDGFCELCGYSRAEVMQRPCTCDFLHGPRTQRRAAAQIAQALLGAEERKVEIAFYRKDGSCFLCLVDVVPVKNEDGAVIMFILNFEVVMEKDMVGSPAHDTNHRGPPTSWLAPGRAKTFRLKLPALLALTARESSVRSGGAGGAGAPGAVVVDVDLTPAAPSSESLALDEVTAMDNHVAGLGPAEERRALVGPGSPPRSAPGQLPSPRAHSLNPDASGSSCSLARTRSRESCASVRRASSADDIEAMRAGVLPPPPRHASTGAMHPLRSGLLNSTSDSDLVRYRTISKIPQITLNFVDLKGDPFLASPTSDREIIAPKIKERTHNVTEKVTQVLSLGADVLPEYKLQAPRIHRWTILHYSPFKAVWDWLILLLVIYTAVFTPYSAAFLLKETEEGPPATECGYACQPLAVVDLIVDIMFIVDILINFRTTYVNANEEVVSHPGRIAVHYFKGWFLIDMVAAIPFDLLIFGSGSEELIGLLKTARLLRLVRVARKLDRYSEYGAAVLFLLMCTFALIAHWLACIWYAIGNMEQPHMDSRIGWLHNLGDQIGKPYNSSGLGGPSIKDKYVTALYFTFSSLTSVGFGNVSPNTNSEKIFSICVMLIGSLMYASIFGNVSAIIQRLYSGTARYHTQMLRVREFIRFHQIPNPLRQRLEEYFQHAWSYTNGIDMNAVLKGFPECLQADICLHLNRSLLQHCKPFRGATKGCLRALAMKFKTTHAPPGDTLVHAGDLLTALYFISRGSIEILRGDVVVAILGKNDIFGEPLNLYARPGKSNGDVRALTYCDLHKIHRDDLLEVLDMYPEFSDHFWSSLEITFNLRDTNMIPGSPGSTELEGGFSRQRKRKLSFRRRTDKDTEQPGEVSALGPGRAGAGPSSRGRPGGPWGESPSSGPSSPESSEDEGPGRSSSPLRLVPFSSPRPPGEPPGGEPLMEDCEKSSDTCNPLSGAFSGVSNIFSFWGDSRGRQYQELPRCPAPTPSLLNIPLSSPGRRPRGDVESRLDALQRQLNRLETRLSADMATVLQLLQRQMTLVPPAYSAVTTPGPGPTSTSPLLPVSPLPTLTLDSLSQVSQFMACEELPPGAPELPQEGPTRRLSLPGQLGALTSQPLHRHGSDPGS

| SMILES | hERG current change (%, negative = inhibition) at 1uM |
| --- | --- |
| c1ccc(-c2nn3nnnc3c3ccccc23)cc1 | -82.9% |
| O=C(N/N=C/c1ccccc1)C1CCCN1C(=O)c1cc([N+](=O)[O-])cc([N+](=O)[O-])c1 (stereo not drawn) | 12.4% |
| O=C(CC1OC(=O)c2ccccc21)Nc1cc(Cl)ccc1N1CCCC1 (stereo not drawn) | 8.82% |
| CCOc1ccc(NC(=O)CN(C)C(=O)c2ccc(-c3ccc(C(C)=O)cc3)o2)cc1OCC | 10.5% |
| CCCN1C2CCCC1CC(NC(=S)Nc1cccc(C)c1)C2 (stereo not drawn) | -12.7% |
| CSc1ccc(CN(C)CCc2ccccn2)cc1.O=C(O)C(=O)O | -21.3% |
| Cc1c(C(=O)Nc2cccc([N+](=O)[O-])c2)sc2ncn(CC(=O)N3CCOCC3)c(=O)c12 | 14.1% |
| CC(C)c1ccc2c(c1)[C@H]1OCC[C@H]1[C@@H](c1cccs1)N2 | 4.11% |
| Cc1cccc(OCC(=O)NC(=S)Nc2ccc(S(=O)(=O)NC3CCCCC3)cc2)c1 | 11.2% |
| COCc1cc(CN2CCN(Cc3ccsc3)C(CCO)C2)ccc1OC (stereo not drawn) | -56.6% |
| OCC1(Cc2cccc(F)c2)CCN(Cc2cccc3nccnc23)CC1 | -19.8% |
| O=C(NCC(c1ccco1)N1CCCC1)c1ccccc1Sc1ccc(C(F)(F)F)cc1[N+](=O)[O-] (stereo not drawn) | 4.07% |
| Cn1c(=O)c2c(nc(SCCN3CCCCC3)n2Cc2ccccc2)n(C)c1=O | -66% |
| COc1cc(/C=N/NC(=S)NCC2CCCO2)cc(OC)c1OC (stereo not drawn) | 0.431% |
| O=[N+]([O-])c1ccc(OCCCCCN2CCOCC2)cc1 | -24.9% |
| COC(=O)c1ccc(CN2CCC(n3nccc3NC(=O)C3CC3)CC2)cc1 | -6.68% |
| O=C(C1CC(=O)N(c2ccc(F)cc2)C1)N1CCN(c2ccc(F)cc2)CC1 (stereo not drawn) | -71.1% |
| COc1ccc(C=O)cc1Cn1ccnc1C.Cl | 15.4% |
| CCCc1cc(=O)n2[nH]c(NCc3c(F)cccc3Cl)nc2n1 | 12.7% |
| CCCCCn1c(=N)n(CC(O)COc2ccccc2OC)c2ccccc21.Cl (stereo not drawn) | -86.3% |
| COc1ccc(CCNC(=O)/C=C/c2ccco2)cc1OC | 5.95% |
| COc1ccc(CC(=O)Nc2c(C(=O)N3CCN(c4ncccn4)CC3)oc3ccccc23)cc1 | -21.4% |
| Cc1ccc(C(=O)N/C(=C\c2ccco2)C(=O)NCCCn2ccnc2)cc1 | -64.1% |

| SMILES | hERG current change (%, negative = inhibition) at 1uM |
| --- | --- |
| CN1CCN(NC(=O)c2ccccc2F)CC1 | 11.7% |
| CCOC(=O)C1CCN(S(=O)(=O)c2ccc(Br)c(OCC)c2)CC1 | 0.854% |
| Cc1[nH]c2ccccc2c1/C=C/c1nc2ccccc2c(=O)n1-c1cccc([N+](=O)[O-])c1 | 8.08% |
| Cc1ccc(S(=O)(=O)N2CCN=C2SCc2ccc(Cl)c(Cl)c2)cc1 | 10.2% |
| O=C(CSc1nnc(-c2ccccc2)n1Cc1ccco1)NCc1ccc2c(c1)OCO2 | -22.2% |
| O=C(NCCS(=O)(=O)N1CCN(c2ccccc2)CC1)C1CC(=O)N(c2ccccc2)C1 (stereo not drawn) | 18% |
| CN(Cc1cccc2cnccc12)C(=O)c1cc(COc2ccc(F)cc2Cl)on1 | 19.5% |
| CCCCNC(=O)CCCN1C(=O)c2cccnc2Sc2ccccc21 | 14.1% |
| CSc1oc(-c2ccc(F)cc2)nc1S(=O)(=O)c1ccccc1 | -1.68% |
| CN(C)C(=O)Oc1ccc(OC(=O)c2ccccc2)cc1 | 10.4% |
| COc1ccccc1C(=O)Nc1ccnn1C1CCN(Cc2ncc[nH]2)CC1 | 6% |
| OCC1(CCOc2ccccc2)CCN(Cc2cccn2-c2ncccn2)CC1 | -82.4% |
| CCOC(=O)c1cnc2c(C(=O)OC)cccc2c1NCCN1CCOCC1 | -47.1% |
| O=C(NCCc1ccc(Cl)cc1)/C(=C/c1cccnc1)NC(=O)c1ccccc1 | -53.8% |
| O=S(=O)(Nc1ccc(-c2ccc3nncn3n2)cc1)c1cccc(F)c1 | 14.1% |
| CSc1ccccc1-n1nnnc1SCC(=O)Nc1ccccc1C | -9.11% |
| O=C(CSc1n[nH]c(-c2cccnc2)n1)Nc1ccccc1[N+](=O)[O-] | 11.9% |
| COc1ccc(CCN(C)C2CCCN(S(=O)(=O)c3ccccc3F)C2)cc1OC (stereo not drawn) | -45.9% |
| CC(C)c1ccc(/C=C(\NC(=O)c2ccccc2)C(=O)NCCCN2CCOCC2)cc1 | -35.8% |
| CCN(CC)CCCNC(=O)c1cn(CC)c2ccc(S(=O)(=O)N3CCc4ccccc4C3)cc2c1=O | 1.94% |
| CCOC(=O)C(C)Sc1nc2c(c(=O)[nH]c(=O)n2C)n1Cc1ccc(Cl)cc1 (stereo not drawn) | -78.7% |
| Cc1ccc(C(O)CN2C3=NCCN3c3ccccc32)cc1.Cl (stereo not drawn) | -40.9% |
| CCOc1ccc2nc(C)cc(Nc3ccc(N4CCOCC4)cc3)c2c1.Cl | -60.6% |

| SMILES | hERG current change (%, negative = inhibition) at 1uM |
| --- | --- |
| O=C(O)/C=C\C(=O)O.O=[N+]([O-])c1ccc2nc(N3CCNCC3)ccc2c1 | 1.34% |
| O=C(Nc1ccc(F)cc1)c1nc[nH]c1C(=O)O | 18.5% |
| COc1cccc(N2CC(C(=O)N3CCC4(CC3)CC(=O)c3ccccc3O4)CC2=O)c1 (stereo not drawn) | 3.79% |
| CC1OC2(OC1C)C(=O)Nc1ccccc12 (stereo not drawn) | 6.93% |
| Cc1cc(NC(=O)c2cc3cccc([N+](=O)[O-])c3[nH]2)ccc1F | 11.5% |
| O=C(NC1CCCN(Cc2ccc(Cl)cc2)C1)c1c(F)ccc(F)c1F (stereo not drawn) | -55.4% |
| COc1ccccc1C(=O)Nc1ccnn1C1CCN(C2CCSCC2)CC1 | -44.5% |
| CCOC(=O)C1CCCN(Cc2nc(N)nc(Nc3ccccc3OC)n2)C1 (stereo not drawn) | -53.2% |
| CCCn1ncc(CN2CCC(n3nccc3NC(=O)c3ccccc3OC)CC2)c1C | -73.2% |
| COc1ccc(S(=O)(=O)N2CCCN(CC(=O)Nc3ccc4c(c3)OCO4)CC2)cc1 | -15.1% |
| CC1=C(C(=O)Nc2ccccc2F)C(c2ccsc2)C2=C(CC(C)(C)CC2=O)N1 (stereo not drawn) | 1.33% |
| CCOC(=O)C1=C(COC(=O)/C=C/c2cccc(Br)c2)NC(=O)NC1C (stereo not drawn) | -7.77% |
| CCOc1ccc(CCNC(=O)CN2CCN(Cc3ccccc3F)C2=O)cc1OCC | -0.385% |
| COC(=O)c1scc(C)c1S(=O)(=O)Nc1ccc(C)cc1 | 12.7% |
| Cc1ccc(S(=O)(=O)c2cc3c(=O)n4ccccc4nc3n(Cc3ccco3)c2=N)cc1 | -0.218% |
| Cc1ccc(Cn2c(N3CCCCCC3)nc3c2c(=O)[nH]c(=O)n3C)cc1 | 2.45% |
| CCOc1ccc(C(=O)CCC(=O)Nc2ccccc2C)cc1 | 12.5% |
| CC(C)(C)OC(=O)N[C@@H](Cc1ccccc1)C(=O)N1CCC(C(=O)N[C@@H](Cc2c[nH]c3ccccc23)C(=O)O)CC1 | 15% |
| CCOc1ccc(CN(C)C(C)C(=O)NCCc2ccc(F)cc2)cc1 (stereo not drawn) | -57.1% |
| Cc1ccc(C2(C)NC(=O)N(CC(=O)Nc3cc(S(=O)(=O)N4CCOCC4)ccc3C)C2=O)cc1 (stereo not drawn) | -9.42% |
| O=C(O)c1ccc(SCc2cnc(Cl)s2)cc1 | -79.6% |
| COc1ccc(C2CC(c3cccc(OC)c3OC)n3nnnc3N2)cc1 (stereo not drawn) | -4.26% |
| Nc1nc(Br)c2ccccc2c1-c1ccccc1 | 9.58% |

| SMILES | hERG current change (%, negative = inhibition) at 1uM |
| --- | --- |
| Cc1ccc(C(=O)Nc2nc3nc(-c4ccccc4)cc(=O)n3[nH]2)cc1 | 14.5% |
| COC(=O)C(NC(C)=O)(Nc1ccc(Br)cn1)C(F)(F)F (stereo not drawn) | 6.68% |
| Cc1cc(C(=O)N2CCN(c3ccc([N+](=O)[O-])cc3)CC2)co1 | -64.7% |
| C=CCn1c(SCC(=O)Nc2ccc(C(=O)OCC)cc2)nnc1-c1cccs1 | 12.3% |
| CCOC(=O)c1[nH]c2ccc(OC)cc2c1NC(=O)CCN1CCCC(C)C1 (stereo not drawn) | -3.69% |
| C=C(C)C1CC=C(C)/C(=N/NC(=O)CCC(=O)Nc2ccccc2Cl)C1 (stereo not drawn) | 6.51% |
| Cc1cc(N2CCCC2)nc2ccc(NC(=S)NCCCOC(C)C)cc12 | -78.6% |
| COc1cccc(N2CCN(Cc3nc(N)nc(Nc4ccccc4)n3)CC2)c1 | -31.9% |
| CC(C)(CO)CN1CCC(n2nccc2NC(=O)C2CCCC2)CC1 | 10.2% |
| Cn1cc(/C=N/NC(=O)c2ccc(C#N)cc2F)c2ccccc21 | 12.6% |
| Cc1ccccc1N1C(=O)c2ccccc2NC1c1ccncc1 (stereo not drawn) | 13% |
| Cc1occc1C(=O)N1CCN(c2ccc([N+](=O)[O-])cc2)CC1 | -45.8% |
| O=C(NNC(=S)Nc1ccc(F)cc1)c1ccccc1OC(F)F | 6.53% |
| O=C(O)CCC(=O)NNC(=O)c1cccs1 | 15.5% |
| C=Cc1ccc2c(c1)OCCOCCOCCOCCOCCO2 | -70.2% |
| CC(=O)NC(=S)NNC(=O)CCc1ccccc1 | 6.91% |
| CS(=O)(=O)Nc1ccc(C(=O)NCc2ccco2)cc1 | 16.3% |
| CS(=O)(=O)N(Cc1cccc(CN(C(C(=O)O)c2ccccc2)S(C)(=O)=O)c1)C(C(=O)O)c1ccccc1 (stereo not drawn) | 16.9% |
| CCCCS(=O)(=O)N1CCC(C(=O)Oc2ccc(Cl)cc2)CC1 | 17.9% |
| CCN(CC)CCN1c2ccccc2Sc2ccccc21.O=C(O)C(=O)O | -3.5% |
| CCN(CC)CCCN=Cc1c(O)n(Cc2ccccc2)c(=O)c2ccccc12 | -77.3% |
